Compound activity: PubChem, National Center for Advancing Translational Sciences (NCATS)
Pf growth 48h: inhibits P. falciparum growth in the first generation, 48 h; P. falciparum luciferase growth in erythrocytes, 48 h; Potency, µM (highest dose often 28.7 µM), for the others: top-dose activity change, negative = inhibition, hits mostly inhibitors; 310,000 tested, 5.9% active; AID 504832; further: potency means the concentration at half of the fitted maximal effect; on the % scale 0 is the no-effect control and ±100 the full control effect
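Growth was read as firefly luciferase luminescence after a 48 h, 37 C, 5% CO2 exposure of compounds to reporter-bearing P. falciparum cultures (0.1% parasitemia, 2% hematocrit final) in Albumax-supplemented RPMI 1640.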
HCV inhibitor: inhibitors of hepatitis C virus infection | Huh7.5.1 HCVcc-Cre infection, luciferase reporter, 44 h | Potency, µM (highest dose often 41.8 µM), inactives show at the highest dose activity change, negative = inhibition, most hits filed as inhibitors | 340,000 tested, 3.4% active | AID 651820; further: potency means the concentration at half of the fitted maximal effect; on the % scale 0 is the no-effect control and ±100 the full control effect
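Infectious HCV cell culture screen: compound-treated cells (1,000/well, pre-plated 4 h) are infected with HCVcc-Cre at roughly 0.5 moi and grown 44 h. Infection is quantified by luciferase signal after 15 min substrate incubation at room temperature.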
HCMV antiviral: human cytomegalovirus inhibition. activity change, negative = inhibition, % at 57.5 µM. HFF cells, HCMV-luciferase reporter, 72 h; hits give low values. AID 1259415. 410,000 tested, 4.5% active; in the data active means activity change below about -60%; inconclusive means no clear call, values can overlap the other calls; inactive means above about -39%; further: on the % scale 0 is the no-effect control and ±100 the full control effect
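Human foreskin fibroblasts infected with luciferase-reporter HCMV at MOI 1 PFU/cell, compounds at two doses. Luciferase measured 72 h post infection; normalized to buffer-only basal and Salinomycin (10uM) controls.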
Pf growth 96h: inhibits malaria parasite growth, 96 h; 320,000 tested, 6.9% active; Potency, µM (doses to about 28.7 µM), for inactives: at the top dose activity change, negative = inhibition, hits mostly inhibitors; AID 504834; P. falciparum luciferase reporter growth, 96 h; further: potency means the concentration at half of the fitted maximal effect; on the % scale 0 is the no-effect control and ±100 the full control effect
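Luminescence readout: decreased luciferase signal marks inhibited growth of reporter-expressing P. falciparum in infected red cells (2% hematocrit, 0.05% parasitemia final), exposed to compound two generations (96 h, 37 C, 5% CO2).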
Sm TGR inh: blocks Schistosoma mansoni thioredoxin glutathione reductase | Q962Y6 | purified TGR, DTNB reduction, TNB absorbance 405 nm | Potency, µM (series often up to 114 µM), without a hit: top-dose activity change, negative = inhibition, actives largely listed as inhibitors | 360,000 tested, 3% active | AID 485364; further: potency means the concentration at half of the fitted maximal effect; on the % scale 0 is the no-effect control and ±100 the full control effect; nearly all actives have a fitted effect of over 60% in size
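First, TGR (20 nM dispensed) and NADPH were mixed with compound. Second, a 15 min room-temperature incubation followed. Third, further NADPH and then DTNB were added to start the reaction. Finally, TNB absorbance was monitored kinetically.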
SARS PLpro yeast: SARS-CoV PLP inhibition in yeast. Potency, µM (top dose mostly 32.9 µM), for the others: at the highest dose activity, positive = growth rescue, usual class: activators. 330,000 tested, 0.19% active. S. cerevisiae expressing SARS-CoV PLpro, growth rescue. AID 485353; calls by dose curve; further: potency means the concentration at half of the fitted maximal effect; 0% is about no effect; nearly all actives have a fitted effect of over 55% in size
Numbers without * were called inactive; ? = inconclusive; . = no result shown. Shown are actives, neighbours in structure and some others; about 15% of the full set was active somewhere. Unless noted, the call rests on the fitted dose curve; in most records, active means well fitted curve in the direction sought with a large enough effect; inconclusive means small, poorly fitted or top-dose-only effect, or another doubt; inactive means no such curve, though single readings can be large; an effect the other way counts as inactive or inconclusive.

SMILES	Pf growth 48h	HCV inhibitor	HCMV antiviral	Pf growth 96h	Sm TGR inh	SARS PLpro yeast
CCc1nnc(SCc2nc(-c3ccccc3)oc2C)c2cc3sccc3n12	.	.	-1	.	4%	.
OC[C@@H]1CN(Cc2ccco2)C[C@H](n2cnc3c(NC4CC4)ncnc32)O1	.	.	-37	.	.	.
O=C(NCCc1ccc(Cl)cc1)C(=O)NCC(c1ccco1)S(=O)(=O)c1cccs1 (stereo not given)	.	.	-22	.	40µM*	.
Cc1ccc(CNC(=O)CCS(=O)(=O)c2cc(Br)cc3c2N(C(=O)C2CC2)CC3)o1	2.6µM*	-8%	30	12µM*	28µM*	2%
CC(/C=C/c1ccco1)=N\NC(=O)c1cc(C)[nH]n1	5%	-5%	0	10%	28µM*	0%
COc1ccc(C(N)c2csc(Nc3nncc4ccccc34)n2)cc1 (stereo not given)	.	.	33	.	.	.
CC[C@@]1(O)C(=O)OCc2c1cc1n(c2=O)Cc2cc3c([N+](=O)[O-])cccc3nc2-1	8.5µM*	.	.	?	.	.
COC(=O)c1cc(S(=O)(=O)N(Cc2ccccc2)C(C)(C)C)c[nH]1	-1%	-10%	?	?	-16%	5%
Oc1ccc(Cl)cc1C(C#Cc1ccccc1)N1CCOCC1 (stereo not given)	?	0%	29	10µM*	?	-16%
Cc1cc(/C=N/N2CCN(C)CC2)c(C)n1-c1ccc(Cl)cc1	12µM*	?	0	?	?	-2%
COCCn1c(SCC(=O)NC(=O)NC2CCCC2)nc2ccccc2c1=O	?	-28%	-38	?	0%	-1%
FC(F)(F)c1ccc(CN2C[C@@H]3C(c4ccc(Cl)nc4)C4(c5ccccc5)CC3(C4)[C@H]2c2ccccc2)cc1 (stereo not given in full)	12µM*	-6%	-65*	?	?	-2%
O=C(c1cccc(S(=O)(=O)Nc2ccc(F)cc2)c1)N1CCCC1	?	8%	-21	-27%	-16%	-3%
COC(=O)c1ccccc1NC(=O)Cn1nnc2sc(-c3ccccc3)cc2c1=O	.	.	19	.	7%	.
COc1ccccc1CNC(=O)c1cc(C2CC2)nc2c1cnn2C(C)C	0.93µM*	1µM*	-23	0.74µM*	0%	-1%
Cc1cccc(OCCn2c(=S)[nH]c3ccccc32)c1	?	-17%	43	13µM*	-1%	-20%
Cc1ccc(NC(=O)c2cc(C(=O)c3cc(Cl)ccc3O)cn(-c3ccc(C)cc3)c2=O)cc1	0.33µM*	?	-70*	0.19µM*	-1%	?
COc1ccc2nc(NC(=O)CCc3cc(OC)c(OC)c(OC)c3)sc2c1	?	?	76	9.3µM*	2%	2%
O=C(OCC(=O)N1CCN(Cc2ccccc2)CC1)c1cc(Cl)ccc1[N+](=O)[O-]	3%	5%	3	-7%	6%	4%
Cc1cc(C(=O)Nc2cccc(S(=O)(=O)N3CCCC3)c2)c2ccccc2n1	?	?	-15	?	-4%	2%
O=C(O)C1CC(O)CN1C(=O)c1ccco1 (stereo not given)	?	?	38	42%	-23%	3%
O=C(c1ccc(Cl)cc1)C1CCN(C(=O)C2CC2)CC1	?	3%	.	73%	3%	-1%
Nc1ncnc2c(C3OC(CO)C(O)C3O)c[nH]c12 (stereo not given)	.	?	-98*	.	.	.
CC(=O)Oc1ccc(N(C(C)=O)S(=O)(=O)c2ccc(C)c([N+](=O)[O-])c2)cc1	3%	18%	-39	2.6µM*	-17%	-11%
CCOc1ccccc1NC(=O)C1CCCN(c2ncnc3onc(-c4ccc(F)cc4)c23)C1 (stereo not given)	.	.	-22	.	12%	.
COc1cc(OC)cc(C(=O)N[C@H](C(=O)OCC(=O)Nc2cccnc2Cl)C(C)C)c1	6%	?	0	22%	-2%	0%
COc1cccc(N(C(=O)Cn2nnc(-c3ccc(C)cc3)n2)C(C(=O)NC(C)(C)C)c2c[nH]c3ccccc23)c1 (stereo not given)	12µM*	?	-66*	2.3µM*	1%	-1%
O=c1c2c3c(sc2n(CCN2CCCC2)c(=O)n1Cc1ccco1)CCCCC3	?	10µM*	-21	4%	0%	2%
CCC(C)(C)n1nnnc1C(c1ccc(O)c(OC)c1)N1CCN(c2nc3ccccc3s2)CC1 (stereo not given)	?	7%	8	9%	0.71µM*	-3%
